Measurements as given in PubChem BioAssay (Tox21).
Results filed as inconclusive are left out. Activity calls are given as the source filed them. Unless noted, calls come from the whole dose curve.

Assays:
[1] = qHTS assay to identify small molecule agonists of the vitamin D receptor (VDR) signaling pathway - cell viability counter screen (AID 743224; active = well fitted curve in the direction sought with a large enough effect in the repeat runs; an effect the other way counts as inactive or inconclusive; note: series mostly up to about 63 µM; % is set by controls: 0 for no effect and ±100 for the full control effect; nearly all actives have a fitted effect of over 50% in size)
Summary of the method: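 Viability is measured in the same wells as the VDR-bla reporter assay: after 16 h compound treatment and 2 h substrate loading, CellTiter-Glo is added and luminescence read 30 min later.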

[2] = qHTS assay to identify small molecule antagonists of the vitamin D receptor (VDR) signaling pathway - cell viability counter screen (AID 743225; active = well fitted curve in the direction sought with a large enough effect in the repeat runs; an effect the other way counts as inactive or inconclusive; note: % is set by controls: 0 for no effect and ±100 for the full control effect; nearly all actives have a fitted effect of over 50% in size)
Summary of the method: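 HEK293T VDR-bla; cpd + 1a,25-(OH)2D3 3 nM final, 16 h 37C/5% CO2; B/G FRET substrate 2 h RT; then CellTiter-Glo 30 min RT, luminescence.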

[3] = qHTS assay to identify small molecule agonists of the NFkB signaling pathway (AID 1159509; active = well fitted curve in the direction sought with a large enough effect in the signal ratio in the repeat runs, not every such curve was filed as active; the % refers to the signal ratio; note: series mostly up to about 61 µM; % is set by controls: 0 for no effect and ±100 for the full control effect)
Summary of the method: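 ME-180 NFkB-bla, 2,000 cells/well, overnight plating; cpd pinned in DMSO, 5 h 37 C; B/G FRET substrate 1.5 h RT; ex 405, em 460/530 nm.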

[4] = qHTS assay to identify small molecule agonists of the NFkB signaling pathway - cell viability counter screen (AID 1159515); note: series mostly up to about 61 µM; % is set by controls: 0 for no effect and ±100 for the full control effect; nearly all actives have a fitted effect of over 55% in size
Summary of the method: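 Multiplexed viability readout: after the 5 hr compound exposure and 1.5 hr FRET substrate step, CellTiter-Glo reagent went into the same NFkB-bla ME-180 wells; ATP luminescence was measured after 30 min at room temperature.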

[5] = qHTS assay to identify small molecule agonists of the endoplasmic reticulum stress response signaling pathway (AID 1159516; active = well fitted activation curve with a large enough effect in the signal ratio in the repeat runs, not every such curve was filed as active; the % refers to the signal ratio; note: % is set by controls: 0 for no effect and ±100 for the full control effect)
Summary of the method: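 Tox21 10K library screened in quantitative HTS format on ESRE-bla HeLa cells, a beta-lactamase reporter under ER stress response element control; 5 hr treatment, FRET read.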

[6] = qHTS assay to identify small molecule agonists of the endoplasmic reticulum stress response signaling pathway - cell viability counter screen (AID 1159517); note: series mostly up to about 61 µM; % is set by controls: 0 for no effect and ±100 for the full control effect; nearly all actives have a fitted effect of over 50% in size
Summary of the method: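 CellTiter-Glo was added to wells already read for beta-lactamase FRET, and luminescence was recorded 30 min later. Cells: ESRE-bla HeLa, 1,500 per well, compound exposure 5 hr at 37 C.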

[7] = qHTS assay to identify small molecule antagonists of the retinoid-related orphan receptor gamma (ROR-gamma) signaling pathway - cell viability counter screen (AID 1159520; active = well fitted curve in the direction sought with a large enough effect in the repeat runs; an effect the other way counts as inactive or inconclusive; note: % is set by controls: 0 for no effect and ±100 for the full control effect; nearly all actives have a fitted effect of over 50% in size)
Summary of the method: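 Tet-on ROR gamma CHO cells (1,000/well) were plated 4 hr, given compounds in DMSO for 2 hr at 37 C, then induced with 1 uM final doxycycline for 16 hr. Viability was read as ATP by CellTiter-Glo luminescence after 30 min.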

[8] = molecular target: Nuclear receptor ROR-gamma (Homo sapiens) (UniProt P51449); assay: qHTS assay to identify small molecule antagonists of the retinoid-related orphan receptor gamma (ROR-gamma) signaling pathway (AID 1159521; active = well fitted curve in the direction sought with a large enough effect in the repeat runs; an effect the other way counts as inactive or inconclusive)
Summary of the method: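 Cells were plated, rested 4 h at 37 C, exposed to compounds for 2 h, then given 1 uM final doxycycline hyclate to induce RORγ expression. After 16 h, ONE-Glo luminescence from the ROR response element reporter was measured.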

[9] = qHTS assay to identify small molecule agonists of the AP-1 signaling pathway - cell viability counter screen (AID 1159525); note: nearly all actives have a fitted effect of over 55% in size
Summary of the method: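 ME-180 AP-1-bla, 2500 cells/well, Opti-MEM + 0.5% dialyzed FBS; overnight 37 °C; cpd 15-pt titration, 5 h 37 °C; CellTiter-Glo 30 min RT; luminescence read; normalised to TOAB and DMSO controls.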

[10] = qHTS assay to identify small molecule agonists of the AP-1 signaling pathway (AID 1159526); note: % is set by controls: 0 for no effect and ±100 for the full control effect

O=[N+]([O-])c1ccc(F)cc1F
inactive: Potency [1] | Potency [2] | outcome [3] | outcome [4] | outcome [5] | outcome [6] | outcome [7] | Potency [8] | Potency [9] | outcome [10]

CCC(=O)OC(C)c1ccccc1 (stereo unspecified)
inactive: Potency [1] | Potency [2] | outcome [3] | outcome [4] | outcome [5] | outcome [6] | outcome [7] | Potency [8] | Potency [9] | outcome [10]

C[C@@H]1CCN(C(=O)[C@H](CCCN=C(N)N)NS(=O)(=O)c2cccc3c2NC[C@H](C)C3)[C@@H](C(=O)O)C1
inactive: Potency [1] | Potency [2] | outcome [3] | outcome [4] | outcome [5] | outcome [6] | outcome [7] | Potency [8] | Potency [9] | outcome [10]

CCCc1cc(C(N)=S)ccn1
inactive: Potency [1] | Potency [2] | outcome [3] | outcome [4] | outcome [5] | outcome [6] | outcome [7] | Potency [8] | Potency [9] | outcome [10]

C=CCOCC(CC)(CO)COCC=C
inactive: Potency [1] | Potency [2] | outcome [3] | outcome [4] | outcome [5] | outcome [6] | outcome [7] | Potency [8] | Potency [9] | outcome [10]

Nc1ccc(S(=O)(=O)Nc2ccnn2-c2ccccc2)cc1
inactive: Potency [1] | outcome [3] | outcome [4] | outcome [5] | outcome [6] | activity, negative = cytotoxicity [7] 2.08% [at 19 µM] | Potency [8] | viability change, negative = cytotoxic [9] 2.53% [at 15.8 µM] | outcome [10]

O=C1CC2CC1C1CCCC21 (stereo unspecified)
inactive: Potency [1] | outcome [3] | outcome [4] | outcome [5] | outcome [6] | outcome [7] | Potency [8] | Potency [9] | outcome [10]

OCCOc1ccc(OCCO)cc1
inactive: Potency [1] | outcome [3] | outcome [4] | outcome [5] | outcome [6] | outcome [7] | Potency [8] | Potency [9] | outcome [10]

Cc1[nH]c(=O)c(C#N)cc1-c1ccc2nccn2c1
inactive: Potency [1] | Potency [2] | outcome [3] | outcome [4] | outcome [5] | outcome [6] | outcome [7] | Potency [8] | Potency [9] | outcome [10]

O=C(O)Cc1ccc(CCNS(=O)(=O)c2ccc(Cl)cc2)cc1
inactive: Potency [1] | outcome [3] | outcome [4] | outcome [5] | outcome [6] | outcome [7] | Potency [8] | Potency [9] | outcome [10]

Nc1c2c(nc3ccccc13)CCCC2O (stereo unspecified)
inactive: Potency [1] | Potency [2] | outcome [3] | outcome [4] | outcome [5] | outcome [6] | outcome [7] | Potency [8] | Potency [9] | outcome [10]

CCOC(C)(C)C
inactive: Potency [1] | Potency [2] | outcome [3] | outcome [4] | outcome [5] | outcome [6] | outcome [7] | Potency [8] | Potency [9] | outcome [10]

CC(=O)Nc1ccc(S(N)(=O)=O)cc1
inactive: Potency [1] | Potency [2] | outcome [3] | outcome [4] | outcome [5] | outcome [6] | outcome [7] | Potency [8] | Potency [9] | outcome [10]

O=C1CCCCCCCCCCCN1
inactive: Potency [1] | Potency [2] | outcome [3] | outcome [4] | outcome [5] | outcome [6] | outcome [7] | Potency [8] | Potency [9] | outcome [10]

CN1N=C(C(N)=O)CCC1=O
inactive: Potency [1] | Potency [2] | outcome [3] | outcome [4] | outcome [5] | outcome [6] | outcome [7] | Potency [8] | Potency [9] | outcome [10]

NS(=O)(=O)c1ccccc1Cl
inactive: Potency [1] | Potency [2] | outcome [3] | outcome [4] | outcome [5] | outcome [6] | outcome [7] | Potency [8] | Potency [9] | outcome [10]

CC(C)(CC(=O)O)C(=O)O
inactive: Potency [1] | Potency [2] | outcome [3] | outcome [4] | outcome [5] | outcome [6] | outcome [7] | Potency [8] | Potency [9] | outcome [10]

O=C1NC(=O)[C@@]2(CCOc3ccc(F)cc32)N1
inactive: Potency [1] | Potency [2] | outcome [3] | outcome [4] | outcome [5] | outcome [6] | outcome [7] | Potency [8] | Potency [9] | outcome [10]

CCCN1CCCC[C@H]1C(=O)Nc1c(C)cccc1C
inactive: Potency [1] | Potency [2] | outcome [3] | outcome [4] | outcome [5] | outcome [6] | outcome [7] | Potency [8] | Potency [9] | outcome [10]

CC(=O)OCC(=O)[C@@]1(O)CCC2C3CCC4=CC(=O)CC[C@]4(C)C3[C@@H](O)C[C@@]21C (stereo partly specified)
inactive: Potency [1] | Potency [2] | outcome [3] | outcome [4] | outcome [5] | outcome [6] | outcome [7] | Potency [8] | Potency [9] | outcome [10]

C=CCS(=O)(=O)O
inactive: Potency [1] | Potency [2] | outcome [3] | outcome [4] | outcome [5] | outcome [6] | outcome [7] | Potency [8] | Potency [9] | outcome [10]

CCCCCCCCCCCCCCCCC
inactive: Potency [1] | Potency [2] | outcome [3] | outcome [4] | outcome [5] | outcome [6] | outcome [7] | Potency [8] | Potency [9] | outcome [10]

COC(=O)CC(C)=O
inactive: Potency [1] | Potency [2] | outcome [3] | outcome [4] | outcome [5] | outcome [6] | outcome [7] | Potency [8] | Potency [9] | outcome [10]

O=C(O)CCCc1ccccc1
inactive: Potency [1] | Potency [2] | outcome [3] | outcome [4] | outcome [5] | outcome [6] | outcome [7] | Potency [8] | Potency [9] | outcome [10]
